Screening data as filed in PubChem BioAssay.
Shown are actives, neighbours in structure and some others; about 18% of the full set was active somewhere.
TDP1 cell CPT – DT40-hTDP1 cell growth loss with CPT; chicken DT40 Tdp1-/-;hTDP1 cells + 20 nM CPT, ATP luminescence, 48 h; Potency, µM (series often up to 46.2 µM), most hits filed as inhibitors; 420,000 tested, 12% active; note: nearly all actives have a fitted effect of over 55% in size
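Chicken DT40 Tdp1-/- cells stably complemented with human TDP1 were seeded at 400 cells/well in medium containing 20 nM camptothecin, exposed to pin-transferred compounds, and grown at 37 °C for at least 48 hr. Viability was read as ATP luminescence.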
DT40 TDP1 no CPT – qHTS for Inhibitors of human tyrosyl-DNA phosphodiesterase 1 (TDP1): qHTS in cells in absence of CPT; AID 686978, 2013; 420,000 tested, 15% active; Potency, µM (titrated, usually from 46.2 µM), most hits filed as inhibitors; DT40 Tdp1-/- hTDP1 cells, no CPT, ATP luminescence, 48 h; note: nearly all actives have a fitted effect of over 55% in size
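Camptothecin absent (DMSO only). Human TDP1-complemented DT40 knockout cells, 400 cells/well, 37 °C for minimum 48 hr; ATP measured via CellTiter-Glo, 30 min dark incubation, luminescence.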
Gal4-VP16 FLuc – counter-screen for ROR gamma inhibitors: Gal4-VP16 reporter; Drosophila S2 Gal4-VP16 UAS-luciferase, luminescence, 20 h; Potency, µM (doses to about 53.6 µM), usual class: inhibitors; 310,000 tested, 3.5% active; AID 2546;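 note: Gal4-VP16 expression switched on by copper sulfate through the metallothionein promoter; nearly all actives have a fitted effect of over 50% in size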
IL1B secr inh – inhibitors of inflammasome signaling (IL-1 beta secretion); THP-1 LPS/ATP IL-1B secretion, AlphaLISA, 16 h; hits give low values; activity change, % at 57.5 µM; 360,000 tested, 4.7% active; AID 743279; in the data active = activity change below about -50%; inconclusive = mostly about -30% to -49%
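THP-1 cells pretreated 1 hr with compounds (up to 57.5 uM final), then stimulated with LPS (250 ng/mL final) plus ATP (1.25 mM final); secreted IL-1B measured by AlphaLISA after 16 hr, decreased signal indicating inhibition.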
LDHA block – blocks human lactate dehydrogenase A | P00338 | activity change, % (values are at about 110 or 230 µM) | 480,000 tested, 0.15% active | purified LDHA, NADH/diaphorase-resazurin fluorescence; hits give low values; in the data active = activity change below about -30%; inconclusive = mostly about -25% to -30%
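LDH5 2 nM; NADH 0.06 mM, pyruvate 0.2 mM; 200 mM Tris pH 7.4, EDTA, Tween-20; 5 min RT. Detection: diaphorase 0.133 mg/mL + resazurin 37 µM, fluorescence ex540/em590 at 0 and 20 min; normalized to enzyme-free and DMSO wells.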
RORgamma inh – inhibitors of mouse ROR gamma transcriptional activity; P51450; Drosophila S2 Gal4-RORgamma UAS-luciferase reporter, 20 h; Potency, µM (doses to about 53.6 µM), hits mostly inhibitors; 310,000 tested, 5.4% active; AID 2551; note: nearly all actives have a fitted effect of over 60% in size
Target sequence (P51450 whole entry, looked up, the tested form may be a part): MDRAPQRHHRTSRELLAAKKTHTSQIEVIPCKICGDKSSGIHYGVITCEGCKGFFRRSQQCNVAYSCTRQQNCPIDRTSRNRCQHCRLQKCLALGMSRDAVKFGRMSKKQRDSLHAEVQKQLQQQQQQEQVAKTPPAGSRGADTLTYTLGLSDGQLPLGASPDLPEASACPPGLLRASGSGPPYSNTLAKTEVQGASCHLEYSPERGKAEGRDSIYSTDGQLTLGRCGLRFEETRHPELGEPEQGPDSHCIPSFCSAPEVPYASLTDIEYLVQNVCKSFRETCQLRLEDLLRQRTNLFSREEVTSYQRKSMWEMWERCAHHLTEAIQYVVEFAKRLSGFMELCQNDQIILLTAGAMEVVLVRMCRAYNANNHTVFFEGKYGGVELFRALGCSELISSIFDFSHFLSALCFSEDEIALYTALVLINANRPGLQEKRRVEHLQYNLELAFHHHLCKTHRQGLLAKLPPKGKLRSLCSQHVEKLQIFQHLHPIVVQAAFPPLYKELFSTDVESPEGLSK
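Stably transfected Drosophila Schneider cells are the test system, with ROR gamma fused to Gal4 and luciferase under UAS control; luminescence is read after 20 hr of 700 uM copper sulfate induction at ambient temperature.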
Hits are given with their value; [ ] = dose if it differs, or a comment. Unless noted, calls come from the whole dose curve; as a rule, active = well fitted curve in the direction sought with a large enough effect; inconclusive = small, poorly fitted or top-dose-only effect, or another doubt; inactive = no such curve, though single readings can be large; an effect the other way counts as inactive or inconclusive.

C=CCOC(=O)C(C#N)c1nc2ccccc2nc1N1CCC(Cc2ccccc2)CC1 (stereo unspecified) was read as LDHA block inactive.
CC(OC(=O)/C(C#N)=C/c1ccc(N(C)C)cc1)C(=O)N(C)Cc1ccccc1 (stereo unspecified) was read as TDP1 cell CPT inconclusive, DT40 TDP1 no CPT 12µM, Gal4-VP16 FLuc inactive, IL1B secr inh inactive, LDHA block inactive and RORgamma inh inactive.
CC(C)C[C@@H]1O[C@H](CCc2ccccc2)Cc2[nH]c(=S)[nH]c(=O)c21 was read as TDP1 cell CPT inconclusive, DT40 TDP1 no CPT inconclusive, IL1B secr inh inactive and LDHA block inactive.
CCc1ccc(S(=O)(=O)c2nnn3c2nc(N(C)Cc2ccccc2)c2cc(Cl)ccc23)cc1 was read as TDP1 cell CPT inactive, DT40 TDP1 no CPT inactive and LDHA block inactive.
Screening CCOC(=O)Cc1nnc(NCc2ccccc2)c2ccccc12 returned TDP1 cell CPT inactive, DT40 TDP1 no CPT inactive, Gal4-VP16 FLuc inactive, IL1B secr inh inactive, LDHA block inactive and RORgamma inh inactive.
Screening COc1cc(OC)c(NC(=O)CC(c2cccs2)N2Cc3ccccc3C2=O)cc1Cl (stereo unspecified) returned TDP1 cell CPT 23.1µM, DT40 TDP1 no CPT 18.4µM and LDHA block inactive.
`COc1ccc(NC2CCCN(C(=O)COc3ccc(Cl)cc3C)C2)cc1OC` (stereo unspecified) gave TDP1 cell CPT 23µM, DT40 TDP1 no CPT 26µM, Gal4-VP16 FLuc inconclusive, IL1B secr inh inactive, LDHA block inactive and RORgamma inh inactive.
For CC(C)CC(NC(=O)CC(C)(C)CC(=O)O)c1ccccc1 (stereo unspecified) the results were LDHA block inactive.
Cc1noc(-c2ccc(OCc3ccccc3F)cc2O)c1-c1ccc(Br)cc1 was read as LDHA block inactive.
Screening CCOc1ccc2c(c1)c(=O)c(C(=O)c1ccccc1)cn2Cc1ccccc1 returned TDP1 cell CPT 20.6µM, DT40 TDP1 no CPT 14.6µM and LDHA block inactive.
Screening COC(C/C=C/C(=O)COCc1ccccc1)OC returned TDP1 cell CPT 15µM, DT40 TDP1 no CPT inconclusive, Gal4-VP16 FLuc inconclusive, IL1B secr inh -87, LDHA block inactive and RORgamma inh inconclusive.
CCc1ccc(N(CC)C(=O)c2sc3nc4n(c(=O)c3c2C)CCCC4)cc1 was read as TDP1 cell CPT 25.9µM, DT40 TDP1 no CPT 20.6µM and LDHA block inactive.
COc1ccccc1/C=N/O was read as LDHA block inactive.
For CN(C)c1ccc(C(=O)Nc2nnc(C3=COCCO3)o2)cc1 the results were TDP1 cell CPT inconclusive, DT40 TDP1 no CPT inconclusive, Gal4-VP16 FLuc 2.8µM, IL1B secr inh inactive, LDHA block inactive and RORgamma inh 1.6µM.
COc1ccc2[nH]c(=O)c(CN(C)C(=O)c3ccncc3)cc2c1 was read as TDP1 cell CPT inactive, DT40 TDP1 no CPT inactive, Gal4-VP16 FLuc inactive, IL1B secr inh inactive, LDHA block inactive and RORgamma inh inactive.
Screening COc1ccc(-c2ccc(C(=O)Nc3ccccc3)c3occc23)c(C)c1 returned TDP1 cell CPT 21µM, DT40 TDP1 no CPT inconclusive, IL1B secr inh inactive and LDHA block inactive.
`O=C1c2ccccc2-c2nnc(-c3ccc(O)cc3)cc21` gave TDP1 cell CPT inconclusive, DT40 TDP1 no CPT inconclusive, Gal4-VP16 FLuc inconclusive, IL1B secr inh inactive, LDHA block inactive and RORgamma inh inconclusive.
For CN(C)C(=O)CSc1cccc2cccnc12 the results were TDP1 cell CPT 4.6µM, DT40 TDP1 no CPT 4.6µM, Gal4-VP16 FLuc inconclusive, IL1B secr inh inactive, LDHA block inactive and RORgamma inh 10µM.
For Cc1nc2nncn2c(NCc2ccc(Cl)cc2)c1C the results were TDP1 cell CPT 2.59µM, DT40 TDP1 no CPT 0.82µM and LDHA block inactive.
For O=C(NCc1ccccc1Cl)C1CCN(c2ncnc3nc[nH]c23)CC1 the results were LDHA block inactive.
